Reference: the supplement of paper PMC11732987, “Enantioselective OTUD7B fragment discovery through chemoproteomics screening and high-throughput optimisation” (Communications Chemistry, 2025)

What follows are compounds tested against COPS5 (UniProt Q92905) (assay: log2 ratio of Biotin-Ahx-Ub-VS probe labelling (fragment/DMSO); higher = less target engagement (more negative = stronger competition), active = hit call of the paper (q ≤ 0.05, log2 ratio ≤ -1)). Conditions: compound concentration: 200 uM; treatment time: 3 h.
Experimental: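 Competitive ABPP in HEK293T cell lysate. Lysates were treated with each chloroacetamide fragment at 200 µM for 3 h, then with Biotin-Ahx-Ub-VS (0.5 µM, 1 h), NeutrAvidin-enriched and analysed by diaPASEF LC-MS/MS. Protein LFQ was median-normalised; average log2 ratio is fragment/DMSO from an unpaired t-test (n=3 treated, n=44 DMSO). Hits: q ≤ 0.05, log2 ratio ≤ -1, unique peptides ≥ 2.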

Sequence of COPS5 (Q92905 whole entry, looked up, the tested form may be a part): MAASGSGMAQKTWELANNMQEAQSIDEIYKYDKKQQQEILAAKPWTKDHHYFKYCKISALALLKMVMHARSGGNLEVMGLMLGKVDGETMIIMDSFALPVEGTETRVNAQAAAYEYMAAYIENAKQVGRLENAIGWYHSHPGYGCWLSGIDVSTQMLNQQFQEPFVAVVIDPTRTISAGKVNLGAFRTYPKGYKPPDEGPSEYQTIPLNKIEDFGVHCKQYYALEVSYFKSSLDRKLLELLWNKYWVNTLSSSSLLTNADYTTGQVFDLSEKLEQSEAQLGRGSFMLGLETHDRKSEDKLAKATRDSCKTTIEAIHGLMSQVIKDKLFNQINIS

log2 ratio of Biotin-Ahx-Ub-VS probe labelling, inactive:
N#Cc1ccc(CNC(=O)CCl)cc1 0.228
Cl.Cn1c(CNC(=O)CCl)nc2cccnc21 0.0916
O=C(CCl)NCc1cccc(N2CCCC2=O)c1 -0.0124
Cl.O=C(CCl)NCc1ccnc(Oc2ccccc2F)c1 0.031
Cc1ncc2c(n1)CCN(C(=O)CCl)C2 0.163
Cc1ccc(N(C(=O)CCl)C2C=CS(=O)(=O)C2)cc1 (stereo not given) -0.235
O=C(CCl)N1CCN(C(=O)Nc2ccccc2)CC1 -0.0124
O=C(CCl)Nc1nc(-c2cccs2)cs1 0.0647
Cc1cccc(C(CNC(=O)CCl)N2CCOCC2)c1.Cl (stereo not given) 0.0369
N#Cc1ccccc1N1CCN(C(=O)CCl)CC1 -0.271
O=C(CCl)N1CCC(S(=O)(=O)c2ccc(F)cc2)CC1 -0.0227
O=C(CCl)N1CCC2(CCC(O)CC2)CC1 0.318
Cc1ccc(CNC(=O)CCl)nc1C.Cl 0.0421
Cc1cc(Cl)ccc1NC(=O)CCl -0.176
Cc1nc(CC2CCN(C(=O)CCl)CC2)no1 0.22
O=C(CCl)NCc1ccc(Cl)cc1 -0.152
Cc1nc(CN2CCN(C(=O)CCl)CC2)cs1 -0.305
CCCn1nccc1NC(=O)CCl -0.308
Cc1ccc(C)c(NC(=O)CCl)c1 -0.0407
CC(NC(=O)CCl)c1csc(-c2ccccc2)n1.Cl (stereo not given) -0.00417
Cc1n[nH]c2c1CN(C(=O)CCl)CC2 0.184
O=C(CCl)NCC1(c2ccccc2)CC1 0.0827
Cc1noc(C)c1CNC(=O)CCl 0.13
C/C(=C\CNC(=O)CCl)c1cnn(C)c1.Cl -0.0819
CCN1C(=O)C2CN(C(=O)CCl)CCN2C1=O (stereo not given) -0.0909
Cl.O=C(CCl)N1CCC(n2nc3ccccc3n2)CC1 -0.532
O=C(CCl)N1CCN(c2nc3ccccc3o2)CC1 -0.251
Cc1cccc(NC(=O)[C@@H]2CCCN2C(=O)CCl)n1 -0.0478
Cc1cnc2[nH]cc(CCNC(=O)CCl)c2c1 0.199
Cl.O=C(CCl)N1CCn2ncc(O)c2C1 0.242
O=C(CCl)N1CCC(C(O)c2ccc(F)cc2)CC1 (stereo not given) -0.113
O=C(CCl)Nc1cc2c(cc1Cl)OCCO2 0.135
O=C(CCl)NCCc1ccc(F)cc1 0.0919
O=C(CCl)NCCC1=CCCCC1 0.0168
Cc1ccc2nnc(CNC(=O)CCl)n2c1 -0.118
O=C(CCl)Nc1cc(Cl)ccc1C(=O)O 0.0271
Cl.O=C(CCl)N1CCc2ncncc2C1 -0.0201
NC(=O)C1CCCCN1C(=O)CCl (stereo not given) 0.234
O=C(CCl)NC1CCS(=O)(=O)c2ccccc21 (stereo not given) 0.159
CC(C)n1nccc1NC(=O)CCl 0.0761
